Assay outcomes (PubChem)
CYP2C9 inhib: blockers of cytochrome P450 2C9 activity – biochemical, luminescence, ADME assay, primary screen; CYP2C9 Supersomes, luciferin-H conversion; inhibition, % at 5 µM; hit rate 20% among 96,000;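 active = blocking of liver enzyme CYP2C9 beyond about 50% at 5 µM, limit read from the data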
Target sequence (P11712 whole entry, looked up): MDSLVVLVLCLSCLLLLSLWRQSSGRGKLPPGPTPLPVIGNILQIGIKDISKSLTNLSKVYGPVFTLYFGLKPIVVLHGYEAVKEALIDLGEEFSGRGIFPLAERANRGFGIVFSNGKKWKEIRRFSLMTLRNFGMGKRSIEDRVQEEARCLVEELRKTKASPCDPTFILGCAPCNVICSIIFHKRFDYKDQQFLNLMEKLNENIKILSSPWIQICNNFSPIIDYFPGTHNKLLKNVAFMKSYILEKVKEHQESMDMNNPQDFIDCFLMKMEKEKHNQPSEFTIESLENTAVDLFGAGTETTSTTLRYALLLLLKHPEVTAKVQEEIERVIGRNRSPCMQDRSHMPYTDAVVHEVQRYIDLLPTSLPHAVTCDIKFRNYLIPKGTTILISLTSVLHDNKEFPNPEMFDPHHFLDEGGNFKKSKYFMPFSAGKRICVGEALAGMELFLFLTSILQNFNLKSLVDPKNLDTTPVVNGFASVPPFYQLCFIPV
CYP2C9 act: human CYP2C9 activators, primary screen, biochemical, luminescence. AID 1024, 2008. hit rate 1.4% among 96,000. activation factor at 5 µM. recombinant CYP2C9, luciferin-H conversion; stronger effect = higher value; factor 1 = untreated enzyme, 0 = blocked. Cytochrome P450 2C9 (Homo sapiens), P11712;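 active = activation factor of 2 or more for CYP2C9 at a 5 µM dose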
CYP2C19 activ: human CYP2C19 activators, primary screen, biochemical, luminescence. Cytochrome P450 2C19 (Homo sapiens), P33261. activation factor at 5 µM. 96,000 tested, under 10 active. recombinant CYP2C19, luciferin-H EGE luminescence; stronger effect = higher value; 0 = fully inhibited enzyme, 1 = untreated enzyme. AID 1025, 2008;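 active = activation factor of at least 2 at 5 µM in the primary screen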
CYP2C19 inh: blockers of cytochrome P450 2C19 activity – biochemical, luminescence, ADME assay, primary screen; hit rate 21% among 96,000; CYP2C19 Supersomes, luciferin-H EGE luminescence, 30 min; inhibition, % at 5 µM; P33261;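 active = CYP2C19 inhibition above a set limit at 5 µM in the primary screen, cut at about 50% in these data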
Numbers stand for hits; i = inactive. The list is not random: actives were taken first. Their share in the collection is about 31%.

SMILES | CYP2C9 inhib | CYP2C9 act | CYP2C19 activ | CYP2C19 inh
Clc1cccc(CSc2nc3ccncc3[nH]2)c1 | 76 | i | i | 100
COCCNC(=O)Cn1nc(C(F)(F)F)c(Br)c1C | 52 | i | i | i
Cc1c(NC(=O)c2cc(=O)[nH]c3ccccc23)c(=O)n(-c2ccccc2)n1C | i | i | i | i
CSc1ccc(/C=N\NC(=O)CNc2ccc(C)cc2)cc1 | i | i | i | i
FC(F)(F)c1cc(-c2ccccc2)nc(N2CCCCCC2)n1 | i | i | i | i
C=CCn1c(SCC(=O)c2cc(C)n(C(C)COC)c2C)nc2sc(C)c(C)c2c1=O (stereo unspecified) | 91 | i | i | 89
C#CC(C)(CC)NC(=O)Cn1nnc(-c2ccc(S(C)(=O)=O)cc2)n1 (stereo unspecified) | i | i | i | i
Cc1nc2c(-c3ccccc3)c(C)nn2c(C)c1CCC(=O)N1CCOCC1 | i | i | i | i
CC1(C)C=Cc2c(c3ccccc3[nH]c2=O)O1 | i | i | i | i
COCCn1c(SCC(=O)N2CCCC2)nnc1-c1ccoc1C | i | i | i | i
CCOC(=O)C(NCc1ccccc1OC)(NC(=O)c1ccccc1)C(F)(F)F (stereo unspecified) | 63 | i | i | i
CCOC(=O)c1ccccc1NC(=O)c1ccc(NS(C)(=O)=O)cc1 | i | i | i | i
O=C(CN1C(=O)COc2ccc(Cl)cc21)N1CCc2ccccc21 | i | i | i | i
COc1ccc(NC(=O)C(NC(C)=O)C(=O)NCc2ccc(F)cc2)cc1 (stereo unspecified) | i | i | i | 53.8
O=C(CN1C(=O)NC2(CCCc3ccccc32)C1=O)N1CCN(C(=O)c2ccco2)CC1 (stereo unspecified) | i | i | i | i
COCCn1c(COc2ccc(C)cc2)nc2ccccc21 | i | i | i | 65
Cc1nc2sc(C(c3ccccc3)N3CCN(c4ccccc4F)CC3)c(O)n2n1 (stereo unspecified) | i | i | i | 66.3
COc1ccc(S(=O)(=O)Cc2ccc(C(=O)NC3CC3)o2)cc1 | i | 2.2 | i | i
CC1CN(c2nc3c(c(=O)n(C)c(=O)n3C)n2Cc2c(F)cccc2Cl)CC(C)O1 (stereo unspecified) | 59 | i | i | i
OCCn1c(CSc2nc3ccccc3n2CCO)nc2ccccc21 | i | i | i | i
O=C(c1nc2ccccc2s1)N1CCN(c2ccccn2)CC1 | i | i | i | i
CCCCOC(=O)C1CCCC(C(=O)OCCCC)N1 (stereo unspecified) | i | i | i | i
COc1ccc(CCNC(=S)Nc2cccc(C)c2C)cc1 | i | i | i | 58
CCOC(=O)c1c(C)n(C)c2ccc(OC)c(NC(=O)c3cccs3)c12 | i | i | i | i
CCOC(=O)Cc1csc(NC(=O)c2ccc(C)o2)n1 | 71.8 | i | i | 72.7
SMILES | CYP2C9 inhib | CYP2C9 act | CYP2C19 activ | CYP2C19 inh
COc1ccc(Br)cc1C(=O)Nc1cccc(NC(=O)c2ccco2)c1 | i | i | i | 88
Cc1ccc(N(C(C)C(=O)Nc2ccc(S(=O)(=O)N3CCOCC3)cc2)S(C)(=O)=O)cc1C (stereo unspecified) | 89.2 | i | i | i
CCc1nnc(NC2=NCCC2)s1 | i | i | i | i
CCCCOc1ccc(-c2nnn(CC(=O)Nc3ncc(CC(=O)OCC)s3)n2)cc1 | 76.0 | i | i | i
COc1ccccc1C(=O)Nc1ccc(N2CCCCC2)cc1 | i | 3.8 | i | i
COc1ccc(Cl)cc1C(=O)CSc1nc(N)cc(N)n1 | i | 4.1 | i | i
O=C(NNC(=O)C1CCCO1)c1ccc(Cl)cc1 (stereo unspecified) | i | i | i | i
NC(=O)c1ccsc1NC(=O)C1CCCN1S(=O)(=O)c1ccc(Cl)cc1 (stereo unspecified) | 77.9 | i | i | 60.9
COc1ccc(OC)c(Nc2nc(-c3sc(NC(=O)CC(C)C)nc3C)cs2)c1 | 78 | i | i | i
C=CCn1c(-c2c[nH]c3ccccc23)n[nH]c1=S | i | i | i | i
CCCc1nc(N)sc1C(=O)OCC | i | i | i | 55
CCC(C(=O)NCc1ccc(F)cc1)N(Cc1ccco1)C(=O)c1snc(C(N)=O)c1N (stereo unspecified) | 50 | i | i | 58
C=CCN1C(=O)C2(/C(=C(\O)c3ccc4c(c3)OCCO4)C(=O)C(=O)N2CCCOC)c2ccccc21 (stereo unspecified) | i | i | i | i
Cc1ccc(-n2nnnc2C(Cl)(Cl)c2nnnn2-c2ccc(C)cc2)cc1 | i | i | i | i
CC(=O)c1cccc(NC(=O)C2CCN(S(C)(=O)=O)CC2)c1 | i | i | i | i
O=C1CCC(C(=O)Nc2cccc(C(F)(F)F)c2)N1 (stereo unspecified) | i | i | i | i
Cn1cc(C(=O)NC2CCCCCCC2)c(=O)c2cc(S(=O)(=O)N3CCCC3)ccc21 | 84.2 | i | i | i
N#Cc1c(C(F)(F)F)cc(-c2cccs2)nc1SCc1ccc(Cl)nc1 | 56 | i | i | i
Cc1cc(NC(=O)CSc2nnc(-c3ccc(Br)o3)n2Cc2ccccc2)no1 | 66 | i | i | 58
COC(=O)C(c1cc(OC)c(O)c(OC)c1)(N1CCNC(C)C1)C(F)(F)F (stereo unspecified) | i | i | i | i
COc1ccc(OC)c(-n2c(SCC(=O)Nc3cc(C)on3)nnc2-c2c[nH]c3ccccc23)c1 | 68 | i | i | 84
COc1ccc(C2C(C#N)=C(N)Oc3n[nH]c(C)c32)cc1Cn1nnc2ccccc21 (stereo unspecified) | 67.9 | i | i | i
CCOC(=O)c1c(N)n[nH]c1-c1ccc(OC)cc1 | i | i | i | i
O=C(NCc1ccc(F)cc1)C1CCC(=O)N1C1CCCCC1 (stereo unspecified) | i | i | i | i
Nn1c(=O)c2ccccc2n2c(SCc3ccc(C(F)(F)F)cc3)nnc12 | 50 | i | i | i
SMILES | CYP2C9 inhib | CYP2C9 act | CYP2C19 activ | CYP2C19 inh
CCOC(=O)c1cc2oc(C)cc2n1CC(=O)OC1CCCCC1 | i | i | i | i
C=CCSC1=C(C#N)C(c2ccccc2OCC)C(C#N)C(=O)N1 (stereo unspecified) | 54 | i | i | 55
CC(C(=O)N1CCC(C(N)=O)CC1)N(c1ccc(Oc2ccccc2)cc1)S(C)(=O)=O (stereo unspecified) | i | i | i | i
CCCOC(=O)c1ccc(Oc2cn[nH]c2-c2ccc(OCC)cc2O)cc1 | 100.0 | i | i | 88.0
O=C(NCCC1=CCCCC1)C1CCCN(S(=O)(=O)c2cccc3cccnc23)C1 (stereo unspecified) | i | 3.9 | i | 73.3
CC(C(=O)N=c1sc2ccccc2n1C)N1C(=O)C2CC=CCC2C1=O (stereo unspecified) | 58 | i | i | 80
O=C(CCCCC(=O)N1CCN(c2ccccc2)CC1)N1CCN(c2ccccc2)CC1 | i | i | i | i
CCCNC(=O)C1CNc2ccccc2O1 (stereo unspecified) | i | i | i | i
CC1(C(=O)N(c2ccccc2)C(C(=O)NC2CCCC2)c2ccccn2)CC(=O)N=C2C=CC=CN21 (stereo unspecified) | i | i | i | i
COc1ccc(N2CCN(C(=O)CCNS(=O)(=O)c3ccc(Br)s3)CC2)cc1 | 91 | i | i | 80
O=C(c1ccccc1Br)N1CCN(c2ccccc2)CC1 | i | i | i | 59.7
Cc1ccc(-c2csc3ncnc(SCC(=O)NCc4ccc5c(c4)OCO5)c23)cc1 | 57 | i | i | i
O=C(CN1C(=O)c2ccccc2S1(=O)=O)NC1CC2CCC1C2 (stereo unspecified) | i | i | i | i
COc1ccccc1N1CCN(S(=O)(=O)c2ccccc2)CC1 | 86 | i | i | 92
